Test [1] concerns Aerobactin synthetase IucA (Klebsiella pneumoniae). As to the kind of experiment: IucA aerobactin synthetase inhibitors, biochemical, Tocris library, absorbance (AID 1345561; call rule not given here;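 further: 100% = enzyme without compound and 0% = no enzyme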). Conditions: purified IucA enzyme assay, absorbance (OD) read-out; stronger effect = lower value;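 tested at 8 µM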.
The nature of test [2]: sensitizers of A549 cells to miR-34 induction, primary screen, imaging, A549 dox-inducible miR-34, nuclei and caspase counts (AID 1347080). The following applies: A549 miR-34 inducible, Hoechst nuclei count, 48 h.
A short description of test [3]: viability rescue of complex I mutant cybrids, primary screen, cell-based, galactose medium, ATP luminescence (AID 1645843;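 active means z-score of at least 1.8 in each of two replicates, scored against plate mean and spread of sample wells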;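 further: positive z means more ATP and so rescue of galactose-driven cybrid death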). The following applies: complex I mutant cybrid cells, 72 h, stronger effect = higher value.
[4] abbreviates: stronger effect = lower value, cell number ratio, induced over uninduced.
Where [5] appears, read: measured here: relative caspase fold change +Dox/-Dox.
The mark [6] stands for this setting: measured here: total cells with miR-34 induction, stronger effect = lower value.
[7] abbreviates: measured here: total cells without miR-34 induction.

The structures appear in SMILES notation. Where “and” joins values, the source holds several entries; their conditions need not be identical. Identical values can stand only once. Calls of active or inactive are those of the source.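 How the source made its calls, unless noted: active means compounds whose cell count with miR-34 switched on is under 0.7 times the count with it off; inactive means the rest.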

In the case of `CC(=O)OCCNC(=O)c1cccnc1`, the remaining activity in test [1] is 106% (inactive). The fold change in test [2] (setting [4]) was 0.936 (inactive); in test [2] (setting [5]) it was 0.614. Further, the cell count in test [2] (setting [6]) amounted to 9480; in test [2] (setting [7]) it was 10100. Further, the z-score in test [3] was 0.15 (inactive).

Turning to `O=C(O)/C=C1\CCCc2ccccc2C1O` (stereo not drawn), the remaining activity in test [1] was 103% (inactive). The fold change was 0.917 (inactive) in test [2] (setting [4]) and 0.874 in test [2] (setting [5]). The cell count amounted to 8860 in test [2] (setting [6]) and 9660 in test [2] (setting [7]). In test [3], the z-score was -0.145 (inactive).

Consider `NC(C(=O)O)c1cc(O)cc(O)c1` (stereo not drawn), for which the remaining activity in test [1] was 101% (inactive). Moreover, the fold change in test [2] (setting [4]) is 0.987 (inactive); in test [2] (setting [5]), 0.844. Also, the cell count stood at 9310 in test [2] (setting [6]) and 9430 in test [2] (setting [7]). For the same compound, in test [3], the z-score is -0.435 (inactive).

Regarding `Cc1ccccc1N=C(N)Nc1ccccc1C`, in test [1], the remaining activity is 93.4% (inactive). Also, the figures for the fold change in test [2] (setting [4]) and in test [2] (setting [5]) were 0.944 (inactive) and 0.72, respectively. Further, the cell count in test [2] (setting [6]) came to 8710; in test [2] (setting [7]), 9220. Besides, the z-score in test [3] is -0.035 (inactive).

For the compound `O=S(c1ccccc1)c1ccc2nnnn2n1` (stereo not drawn), the remaining activity in test [1] was 106% (inactive). Moreover, the fold change is 1.59 (inactive) in test [2] (setting [4]) and 0.481 in test [2] (setting [5]). Moreover, the cell count amounted to 3220 in test [2] (setting [6]) and 2020 in test [2] (setting [7]). Also, the z-score in test [3] is -0.805 (inactive).

On to `Cc1ccc2c(=O)c3ccccc3n(CCCN)c2c1C`, for which the remaining activity in test [1] was 96.6% (inactive). Besides, the fold change is 1.17 (inactive) in test [2] (setting [4]) and 1.36 in test [2] (setting [5]). For the same compound, the cell count in test [2] (setting [6]) stood at 2370; in test [2] (setting [7]) it was 2020. In addition, the z-score in test [3] was -0.58 (inactive).

Consider `O=C(O)Cc1cc2ccccc2nc1C(=O)O`, for which the remaining activity in test [1] is 129% (inactive). The fold change in test [2] (setting [4]) was 0.938 (inactive); in test [2] (setting [5]), 1.06. Also, the cell count in test [2] (setting [6]) came out at 8250; in test [2] (setting [7]), 8790. In addition, the z-score in test [3] is 0.145 (inactive).

For the compound `CC(C)NCC(O)COc1ccccc1-n1cccc1` (stereo not drawn), in test [1], the remaining activity is 99.6% (inactive). For the same compound, the fold change in test [2] (setting [4]) is 0.968 (inactive); in test [2] (setting [5]), 0.992. Besides, the values for the cell count in test [2] (setting [6]) and in test [2] (setting [7]) were 8690 and 8980, respectively. The z-score in test [3] is -0.43 (inactive).

As for `CCN(CC)CCCCC1CCN(CC(=O)N2c3ccccc3C(=O)Nc3cccnc32)CC1`, the remaining activity in test [1] was 105% (inactive). Moreover, the fold change in test [2] (setting [4]) is 0.936 (inactive); in test [2] (setting [5]), 1.52. Besides, the cell count stood at 8520 in test [2] (setting [6]) and 9110 in test [2] (setting [7]). In test [3], the z-score is -0.225 (inactive).

With `CO[C@@H]1[C@H](O)[C@@H](CO)O[C@H]1n1cnc2c(NC3CCCCC3)ncnc21`, the remaining activity in test [1] is 99.6% (inactive). Besides, the fold change in test [2] (setting [4]) was 0.954 (inactive); in test [2] (setting [5]), 1.32. Further, the cell count amounted to 8920 in test [2] (setting [6]) and 9350 in test [2] (setting [7]). Further, in test [3], the z-score was 0.065 (inactive).

Take `COC(=O)C1=C(C)NC(C)=C(C(=O)NCCCN2CCC(c3ccccc3)(c3ccccc3)CC2)C1c1ccc([N+](=O)[O-])cc1` (stereo not drawn): the remaining activity in test [1] is 98% (inactive). For the same compound, the values for the fold change in test [2] (setting [4]) and in test [2] (setting [5]) were 0.668 (active) and 1.88, respectively. Further, the cell count in test [2] (setting [6]) worked out at 294; in test [2] (setting [7]) it was 441. In test [3], the z-score is -0.7 (inactive).

As for `O=[N+]([O-])c1cccc2c[nH]nc12`, the remaining activity in test [1] is 110% (inactive). Further, the fold change in test [2] (setting [4]) is 0.915 (inactive); in test [2] (setting [5]), 0.873. The cell count in test [2] (setting [6]) was 7800; in test [2] (setting [7]), 8520. Further, the z-score in test [3] was -0.1 (inactive).

Turning to `O=[N+]([O-])c1cc(Cl)ccc1S(=O)(=O)N1CCN(Cc2ccccc2)CC1`, the remaining activity in test [1] was 110% (inactive). Besides, the fold change in test [2] (setting [4]) is 0.93 (inactive); in test [2] (setting [5]) it was 1.18. For the same compound, the cell count was determined as 8490 in test [2] (setting [6]) and 9130 in test [2] (setting [7]). For the same compound, the z-score in test [3] was -0.68 (inactive).

Consider `OC(CN1CCNCC1)Cn1c2ccc(Br)cc2c2cc(Br)ccc21` (stereo not drawn), for which, in test [1], the remaining activity was 103% (inactive). Besides, the fold change in test [2] (setting [4]) is 1.43 (inactive); in test [2] (setting [5]), 0.602. The cell count was determined as 284 in test [2] (setting [6]) and 198 in test [2] (setting [7]). Further, the z-score in test [3] is -0.705 (inactive).

As for `NC(=O)CCCCn1ccc(NC(N)=NCC(F)(F)F)n1`, the remaining activity in test [1] is 98.2% (inactive). Further, the fold change is 0.945 (inactive) in test [2] (setting [4]) and 0.965 in test [2] (setting [5]). Also, the cell count in test [2] (setting [6]) is 8750; in test [2] (setting [7]), 9250. Also, in test [3], the z-score was 1.19 (inactive).

Take `CC(C)Oc1cccc(-n2c(CCc3c[nH]c4ccc(Br)cc34)nc3ccccc3c2=O)c1`: the remaining activity in test [1] was 110% (inactive). Also, the fold change in test [2] (setting [4]) was 1.07 (inactive); in test [2] (setting [5]) it was 0.884. In addition, the cell count in test [2] (setting [6]) came out at 6620; in test [2] (setting [7]), 6200. The z-score in test [3] is -1.18 (inactive).

As for `NC(C(=O)O)c1ccc(C(=O)O)c(C(=O)O)c1` (stereo not drawn), the remaining activity in test [1] is 109% (inactive). Also, the fold change is 0.922 (inactive) in test [2] (setting [4]) and 0.667 in test [2] (setting [5]). Further, the cell count came to 8080 in test [2] (setting [6]) and 8760 in test [2] (setting [7]). For the same compound, the z-score in test [3] was 0.13 (inactive).

As for `OC(CCCN1CCN(c2ncc(F)cn2)CC1)c1ccc(F)cc1` (stereo not drawn), the remaining activity in test [1] was 116% (inactive). Besides, the fold change in test [2] (setting [4]) was 0.931 (inactive); in test [2] (setting [5]), 0.869. For the same compound, the cell count in test [2] (setting [6]) worked out at 7880; in test [2] (setting [7]), 8470. Moreover, the z-score in test [3] is -0.495 (inactive).

Turning to `COc1cc(C[C@H]2C(=O)OC[C@@H]2Cc2ccc(OC)c(OC)c2)ccc1O`, the remaining activity in test [1] was 104% (inactive). For the same compound, the fold change was 0.937 (inactive) in test [2] (setting [4]) and 0.733 in test [2] (setting [5]). For the same compound, the cell count in test [2] (setting [6]) was determined as 4240; in test [2] (setting [7]), 4530. For the same compound, in test [3], the z-score was -0.76 (inactive).

Take `COC(=O)[C@H](Cc1ccc([N+](=O)[O-])cc1)NC(=O)c1cccc2ccccc12`: the remaining activity in test [1] is 101% (inactive). The fold change was 0.968 (inactive) in test [2] (setting [4]) and 0.966 in test [2] (setting [5]). Besides, the figures for the cell count in test [2] (setting [6]) and in test [2] (setting [7]) were 9700 and 10000, respectively. In test [3], the z-score was -0.13 (inactive).

On to `CN(C)C(=O)C(=O)c1cn(C)c2cc(Cl)c(C(=O)N3CCC(Cc4ccc(F)cc4)CC3)cc12`, for which the remaining activity in test [1] was 118% (inactive). The fold change is 1.09 (inactive) in test [2] (setting [4]) and 0.88 in test [2] (setting [5]). Further, the cell count was 4920 in test [2] (setting [6]) and 4530 in test [2] (setting [7]). Further, in test [3], the z-score is -0.96 (inactive).

As to `CC(O)(C(=O)Nc1ccc(S(=O)(=O)c2ccccc2)cc1)C(F)(F)F` (stereo not drawn), the remaining activity in test [1] was 125% (inactive). For the same compound, the fold change is 0.907 (inactive) and 0.921 (inactive) in test [2] (setting [4]); 1.29 and 0.986 in test [2] (setting [5]). The cell count is 4820 and 7390 in test [2] (setting [6]); 5310 and 8020 in test [2] (setting [7]). Further, the z-score in test [3] was -0.32 (inactive).

In the case of `O=C1c2ccccc2C(Cc2ccncc2)(Cc2ccncc2)c2ccccc21`, in test [1], the remaining activity is 107% (inactive). Moreover, the fold change in test [2] (setting [4]) was 0.992 (inactive); in test [2] (setting [5]), 1.04. Moreover, the cell count amounted to 7700 in test [2] (setting [6]) and 7770 in test [2] (setting [7]). For the same compound, in test [3], the z-score is -0.13 (inactive).

In general, remaining activity refers to the signal under treatment as a percentage of the control signal.

The values above are taken from PubChem BioAssay.
